PubChem BioAssay (NCATS)
Values joined by “and” are separate entries in the source; they are usually repeats but may differ in a detail not shown here. Identical values can stand only once. Inconclusive results are not listed. Active and inactive are the calls of the source. Calls come from the whole dose curve; as a rule, active = well fitted inhibition curve with a large enough effect; inconclusive = small, poorly fitted or top-dose-only effect; inactive = flat fitted curve, though single readings scatter.

Legend:
[1] = qHTS profiling for inhibitors of Plasmodium falciparum proliferation (AID 504749);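 note: 0% = DMSO vehicle and full inhibition = artemisinin control; nearly all actives have a fitted effect of over 60% in size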; conditions: P. falciparum in erythrocytes, SYBR Green DNA, 72 h
Outline: (§1)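 SYBR Green fluorescence (ex 485 nm, em 535 nm) reports parasite DNA after 72 h compound exposure of infected red cells at 0.3% parasitemia, 2.5% hematocrit; signal normalized to 0.29 uM artemisinin and vehicle wells.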

[2] = system: 3D7; experiment: as above; conditions: P. falciparum in erythrocytes, SYBR Green DNA, 72 h; series mostly up to 28.7 µM
Outline: as §1

[3] = system: 7G8; experiment: as above; conditions: P. falciparum in erythrocytes, SYBR Green DNA, 72 h; series mostly up to 28.7 µM
Outline: as §1

[4] = system: AA1029; experiment: as above; conditions: P. falciparum in erythrocytes, SYBR Green DNA, 72 h; series mostly up to 28.7 µM
Outline: as §1

[5] = system: AS120; experiment: as above; conditions: P. falciparum in erythrocytes, SYBR Green DNA, 72 h; series mostly up to 28.7 µM
Outline: as §1

[6] = system: ATS189; experiment: as above; conditions: P. falciparum in erythrocytes, SYBR Green DNA, 72 h; series mostly up to 28.7 µM
Outline: as §1

[7] = system: ATS95; experiment: as above; conditions: P. falciparum in erythrocytes, SYBR Green DNA, 72 h; series mostly up to 28.7 µM
Outline: as §1

[8] = system: C2A; experiment: as above; conditions: P. falciparum in erythrocytes, SYBR Green DNA, 72 h; series mostly up to 28.7 µM
Outline: as §1

[9] = system: CP185; experiment: as above; conditions: P. falciparum in erythrocytes, SYBR Green DNA, 72 h; series mostly up to 28.7 µM
Outline: as §1

[10] = system: CP191; experiment: as above; conditions: P. falciparum in erythrocytes, SYBR Green DNA, 72 h; series mostly up to 28.7 µM
Outline: as §1

[11] = system: CP192; experiment: as above; conditions: P. falciparum in erythrocytes, SYBR Green DNA, 72 h; series mostly up to 28.7 µM
Outline: as §1

[12] = system: CP194; experiment: as above; conditions: P. falciparum in erythrocytes, SYBR Green DNA, 72 h; series mostly up to 28.7 µM
Outline: as §1

[13] = system: CP201; experiment: as above; conditions: P. falciparum in erythrocytes, SYBR Green DNA, 72 h; series mostly up to 28.7 µM
Outline: as §1

[14] = system: CP211; experiment: as above; conditions: P. falciparum in erythrocytes, SYBR Green DNA, 72 h; series mostly up to 28.7 µM
Outline: as §1

[15] = system: CP215; experiment: as above; conditions: P. falciparum in erythrocytes, SYBR Green DNA, 72 h; series mostly up to 28.7 µM
Outline: as §1

[16] = system: CP217; experiment: as above; conditions: P. falciparum in erythrocytes, SYBR Green DNA, 72 h; series mostly up to 28.7 µM
Outline: as §1

[17] = system: CP237; experiment: as above; conditions: P. falciparum in erythrocytes, SYBR Green DNA, 72 h; series mostly up to 28.7 µM
Outline: as §1

[18] = system: CP238; experiment: as above; conditions: P. falciparum in erythrocytes, SYBR Green DNA, 72 h; series mostly up to 28.7 µM
Outline: as §1

[19] = system: CP203; experiment: as above; conditions: P. falciparum in erythrocytes, SYBR Green DNA, 72 h; series mostly up to 28.7 µM
Outline: as §1

[20] = at 28.7 µM (top of the series), parasite line A
[21] = at 28.7 µM (top of the series), parasite line B

Cc1ccccc1CNc1ncnc2c1ncn2C1OC(CO)C(O)C1O (stereo unspecified)
inactive: activity, negative = inhibition [1, 20] 17.8% | activity, negative = inhibition [1, 21] -2% | Potency [2] | Potency [3] | Potency [4] | Potency [5] | Potency [6] | Potency [7] | Potency [8] | Potency [9] | Potency [10] | Potency [11] | Potency [12] | Potency [13] | Potency [14] | Potency [15] | Potency [16] | Potency [17] | Potency [18]

COc1cc2c3cc1Oc1cc(ccc1O)C[C@@H]1c4c(cc(OC)c(O)c4Oc4ccc(cc4)C[C@@H]3N(C)CC2)CC[N+]1(C)C
inactive: activity, negative = inhibition [1, 20] 5.03% | activity, negative = inhibition [1, 21] 8.98% | Potency [2] | Potency [3] | Potency [4] | Potency [5] | Potency [6] | Potency [7] | Potency [8] | Potency [9] | Potency [10] | Potency [11] | Potency [12] | Potency [13] | Potency [14] | Potency [15] | Potency [16] | Potency [17] | Potency [18]

c1ccc2sc(SSc3nc4ccccc4s3)nc2c1
inactive: activity, negative = inhibition [1, 20] 6.98% | activity, negative = inhibition [1, 21] -5.71% | Potency [2] | Potency [3] | Potency [4] | Potency [5] | Potency [6] | Potency [7] | Potency [8] | Potency [9] | Potency [10] | Potency [11] | Potency [12] | Potency [13] | Potency [19] | Potency [14] | Potency [15] | Potency [16] | Potency [17] | Potency [18]

O=C(O)COc1ccc(C(=O)c2cccs2)c(Cl)c1Cl
inactive: activity, negative = inhibition [1, 20] 17.6% and 6.75% | activity, negative = inhibition [1, 21] 6.94% and 2.12% | Potency [2] | Potency [3] | Potency [4] | Potency [5] | Potency [6] | Potency [7] | Potency [8] | Potency [9] | Potency [10] | Potency [11] | Potency [12] | Potency [13] | Potency [14] | Potency [15] | Potency [16] | Potency [17] | Potency [18]

C=CCN1C(=O)C(CC(C)C)NC1=S (stereo unspecified)
inactive: activity, negative = inhibition [1, 20] -18.4% and 2.94% | activity, negative = inhibition [1, 21] -2.47% and 3.7% | Potency [2] | Potency [3] | Potency [4] | Potency [5] | Potency [6] | Potency [7] | Potency [8] | Potency [9] | Potency [10] | Potency [11] | Potency [12] | Potency [13] | Potency [19] | Potency [14] | Potency [15] | Potency [16] | Potency [17] | Potency [18]

CCOC(=O)c1ccccc1O
inactive: activity, negative = inhibition [1, 20] 4.06% | activity, negative = inhibition [1, 21] 15.6% | Potency [2] | Potency [3] | Potency [4] | Potency [5] | Potency [6] | Potency [7] | Potency [8] | Potency [9] | Potency [10] | Potency [11] | Potency [12] | Potency [13] | Potency [14] | Potency [15] | Potency [16] | Potency [17] | Potency [18]

CCCCCCOc1ccccc1C(N)=O
inactive: activity, negative = inhibition [1, 20] -23.7% | activity, negative = inhibition [1, 21] 1.07% | Potency [2] | Potency [3] | Potency [4] | Potency [5] | Potency [6] | Potency [7] | Potency [8] | Potency [9] | Potency [10] | Potency [11] | Potency [12] | Potency [13] | Potency [14] | Potency [15] | Potency [16] | Potency [17] | Potency [18]

O=C(Nc1ccc(C(=O)O)c(O)c1)c1ccccc1
inactive: activity, negative = inhibition [1, 20] -20.7% | activity, negative = inhibition [1, 21] -1.01% | Potency [2] | Potency [3] | Potency [4] | Potency [5] | Potency [6] | Potency [7] | Potency [8] | Potency [9] | Potency [10] | Potency [11] | Potency [12] | Potency [13] | Potency [14] | Potency [15] | Potency [16] | Potency [17] | Potency [18]

C=CCCCCCCCCC(=O)O
inactive: activity, negative = inhibition [1, 20] 5.45% | activity, negative = inhibition [1, 21] 15% | Potency [2] | Potency [3] | Potency [4] | Potency [5] | Potency [6] | Potency [7] | Potency [8] | Potency [9] | Potency [10] | Potency [11] | Potency [12] | Potency [13] | Potency [14] | Potency [15] | Potency [16] | Potency [17] | Potency [18]

Nc1ccc(O)c(C(=O)O)c1
inactive: activity, negative = inhibition [1, 20] -0.61% | activity, negative = inhibition [1, 21] -10.7% | Potency [2] | Potency [3] | Potency [4] | Potency [5] | Potency [6] | Potency [7] | Potency [8] | Potency [9] | Potency [10] | Potency [11] | Potency [12] | Potency [13] | Potency [19] | Potency [14] | Potency [15] | Potency [16] | Potency [17] | Potency [18]

C=C(Nc1ccc(OCC)cc1)Nc1ccc(OCC)cc1
inactive: activity, negative = inhibition [1, 20] 1.26% and 13.3% | activity, negative = inhibition [1, 21] -29.4% and 7.39% | Potency [2] | Potency [3] | Potency [4] | Potency [5] | Potency [6] | Potency [7] | Potency [8] | Potency [9] | Potency [10] | Potency [11] | Potency [12] | Potency [13] | Potency [14] | Potency [15] | Potency [16] | Potency [17] | Potency [18]

Cc1ccc(C(=O)c2ccc(CC(=O)O)n2C)cc1
inactive: activity, negative = inhibition ([1]; at 12.8 µM (top of the series), parasite line A) -5.58% | activity, negative = inhibition ([1]; at 12.8 µM (top of the series), parasite line B) 10.6% | Potency [2] | Potency [3] | Potency [4] | Potency [5] | Potency [6] | Potency [7] | Potency [8] | Potency [9] | Potency [10] | Potency [11] | Potency [12] | Potency [13] | Potency [14] | Potency [15] | Potency [16] | Potency [17] | Potency [18]
